PubChem BioAssay (NCI)
Where “and” joins values, the source holds several entries; their conditions need not be identical. Identical values can stand only once. Compounds without any hit were thinned out: in the full panel of roughly 79,000, 15% have a hit. Some structures have more than one record in an assay (separate samples or runs), and their calls can disagree. Calls of active or inactive are those of the source. Rule as the data show it: active = growth inhibition above about 70%; inactive = the rest.

How the values were obtained:
[1] = NCI Yeast Anticancer Drug Screen. Data for the mec2-1 strain (AID 157); conditions: S. cerevisiae mec2-1 strain, stronger effect = higher value
Method in brief: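 Test agents were screened against the mec2-1 yeast strain, with defined DNA repair or cell cycle alteration. Growth was scored as inhibition against vehicle-only controls.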

[2] = NCI Yeast Anticancer Drug Screen. Data for the rad14 strain (AID 159);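 also: 0% = growth of vehicle-treated control cultures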; conditions: S. cerevisiae rad14 strain growth inhibition, stronger effect = higher value
Method in brief: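 Readout: yeast growth inhibition, referenced to vehicle-only cultures. Strain bears a defined alteration in DNA damage repair.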

[3] = NCI Yeast Anticancer Drug Screen. Data for the sgs1 mgt1 strain (AID 161);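 also: 0% = growth of cultures given vehicle only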; conditions: S. cerevisiae sgs1 mgt1 strain, stronger effect = higher value
Method in brief: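 Read-out: growth inhibition vs vehicle controls. Cells: mutant yeast strain deficient in DNA damage repair.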

[4] = NCI Yeast Anticancer Drug Screen. Data for the CLN2oe strain (AID 163);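 also: 0% = growth of vehicle-only control cultures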; conditions: S. cerevisiae CLN2oe strain, stronger effect = higher value
Method in brief: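 Here, growth inhibition in a cell-cycle-altered yeast strain after compound exposure was quantified against vehicle control growth.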

[5] = NCI Yeast Anticancer Drug Screen. Data for the cln2 rad14 strain (AID 165);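 also: 0% = growth equal to vehicle treated cultures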; conditions: S. cerevisiae cln2 rad14 strain, stronger effect = higher value
Method in brief: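 Growth of compound-exposed yeast (cln2 rad14 genotype) measured and expressed as inhibition relative to vehicle.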

[6] = NCI Yeast Anticancer Drug Screen. Data for the bub3 strain (AID 167); conditions: S. cerevisiae bub3 mutant strain, stronger effect = higher value
Method in brief: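 Part of a panel of yeast mutants defective in DNA damage repair or cell cycle regulation. Each strain is grown with compound, and inhibition is calculated relative to solvent-treated cultures.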

[7] = NCI Yeast Anticancer Drug Screen. Data for the wt2 strain (AID 169);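 also: 0% = growth of vehicle-treated yeast cultures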; conditions: S. cerevisiae wt2 strain growth inhibition, stronger effect = higher value
Method in brief: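 Genetically defined yeast strains from a DNA-repair/cell-cycle panel were used. Compound-exposed yeast growth was measured, and the inhibition was calculated relative to vehicle treatment.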

[8] = NCI Yeast Anticancer Drug Screen. Data for the mlh1 strain (AID 171);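 also: 0% = growth of vehicle-treated control cultures of the same strain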; conditions: S. cerevisiae mlh1 strain growth inhibition, stronger effect = higher value
Method in brief: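 Here the genetically defined yeast mutant is grown with each compound, and the extent to which its growth falls below that of vehicle-exposed cells is reported.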

[9] = NCI Yeast Anticancer Drug Screen. Data for the sgs1 strain (AID 173);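 also: 0% = growth of vehicle-only control cultures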; conditions: S. cerevisiae sgs1 mutant, stronger effect = higher value
Method in brief: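 Relative growth inhibition, referenced to vehicle, was determined in a yeast strain with a defined alteration affecting DNA damage repair or cell cycle control after compound exposure.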

[10] = NCI Yeast Anticancer Drug Screen. Data for the mlh1 rad18 strain (AID 175); conditions: S. cerevisiae mlh1 rad18 strain growth inhibition, stronger effect = higher value
Method in brief: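 In this whole-cell yeast screen, a strain with altered DNA damage repair is challenged with compound, and its growth is measured against matched vehicle-treated controls.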

[11] = NCI Yeast Anticancer Drug Screen. Data for the rad18 strain (AID 177); conditions: S. cerevisiae rad18 mutant growth inhibition, stronger effect = higher value
Method in brief: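 Screen uses a yeast strain with a defined lesion in DNA damage repair; compound effect is read as loss of growth compared to untreated vehicle cultures.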

[12] = NCI Yeast Anticancer Drug Screen. Data for the rad52 strain (AID 147);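 also: 0% = growth of vehicle-treated control cultures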; conditions: S. cerevisiae rad52 mutant growth inhibition, stronger effect = higher value
Method in brief: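 Measured: yeast growth inhibition. System: strain with a defined DNA damage repair alteration. Reference: vehicle-treated control cultures.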

[13] = NCI Yeast Anticancer Drug Screen. Data for the wt1 strain (AID 149);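 also: 0% = growth of vehicle-treated wt1 cultures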; conditions: S. cerevisiae wt1 strain (SPY 50644) growth inhibition, stronger effect = higher value
Method in brief: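 The wt1 strain was treated with compounds, and growth was compared with vehicle-treated cultures to give inhibition.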

[14] = NCI Yeast Anticancer Drug Screen. Data for the rad50EPP+ strain (AID 151);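 also: 0% = growth of vehicle-treated control cultures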; conditions: S. cerevisiae rad50 mutant strain, stronger effect = higher value
Method in brief: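 One strain with a rad50 alteration (rad50EPP+) was compound-treated, its growth then compared to that of vehicle controls.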

[15] = NCI Yeast Anticancer Drug Screen. Data for the mgt1 strain (AID 153); conditions: S. cerevisiae mgt1 mutant growth inhibition, stronger effect = higher value
Method in brief: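 After exposure of the mgt1 yeast mutant to compound, growth was measured and reported as inhibition compared with vehicle controls.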

[16] = NCI Yeast Anticancer Drug Screen. Data for the rad50 strain (AID 155);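 also: 0% = growth of vehicle-only cultures of the same strain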; conditions: S. cerevisiae rad50 strain growth inhibition, stronger effect = higher value
Method in brief: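 Cells are treated with compound, grown, and their growth is then scored against vehicle-only cultures of the same repair-deficient yeast strain.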

[17] = at 5.0 µM (retest, dose inferred, filed as 0.5)
[18] = at 50.0 µM (retest, dose inferred, filed as 5.0)

Measured: growth inhibition

O=C1C(Br)=C(c2ccccc2)O/C1=C/C(=O)c1ccc(Br)cc1
active: [1]; at 100.0 µM 92% | [2]; at 100.0 µM 96% | [6]; at 100.0 µM 84% | [8]; at 100.0 µM 89% | [9]; at 100.0 µM 94% | [11]; at 100.0 µM 79%
inactive: [1]; [17] -6% | [1]; at 11.0 µM 8% | [1]; at 33.0 µM 20% | [1]; [18] 25% | [1]; at 50.0 µM 21.1% | [2]; at 1.2 µM 3% | [2]; at 3.7 µM 6% | [2]; at 11.0 µM 13% | [2]; at 33.0 µM 28% | [3]; [17] -7% | [3]; [18] 39% | [3]; at 50.0 µM 53.9% | [4]; at 1.2 µM 1% | [4]; at 3.7 µM 1% | [4]; at 11.0 µM 4% | [4]; at 33.0 µM 9% | [4]; at 100.0 µM 18% | [5]; [17] -13% | [5]; [18] 12% | [5]; at 50.0 µM 29.7% | [6]; at 1.2 µM -2% | [6]; at 3.7 µM -2% | [6]; [17] -16% | [6]; at 11.0 µM -1% | [6]; at 33.0 µM 6% | [6]; [18] 21% | [6]; at 50.0 µM 15.4% | [7]; at 1.2 µM 1% | [7]; at 3.7 µM 3% | [7]; at 11.0 µM 7% | [7]; at 33.0 µM 31% | [7]; at 100.0 µM 69% | [8]; at 1.2 µM -2% | [8]; at 3.7 µM 1% | [8]; at 11.0 µM 9% | [8]; at 33.0 µM 20% | [9]; at 1.2 µM 1% | [9]; at 3.7 µM 5% | [9]; at 11.0 µM 15% | [9]; at 33.0 µM 37% | [10]; [17] -16% | [10]; [18] 62% | [10]; at 50.0 µM 52.6% | [11]; at 1.2 µM 2% | [11]; at 3.7 µM 3% | [11]; at 11.0 µM 13% | [11]; at 33.0 µM 25%

O=c1ssc(=Nc2ccccc2)n1-c1ccccc1
99.5% (active) and 66.2% (inactive): [5]; at 50.0 µM
86% (active) and 64% (inactive): [5]; [18]
active: [14]; at 100.0 µM 80% | [16]; [18] 99% | [16]; at 50.0 µM 99.5% and 99% | [16]; at 100.0 µM 72% | [1]; [18] 97% and 98% | [1]; at 50.0 µM 99.8% and 99.5% | [3]; [18] 99% and 100% | [3]; at 50.0 µM 98.2% and 99.3% | [6]; [18] 99% and 100% | [6]; at 50.0 µM 99.5% and 99.7% | [9]; at 100.0 µM 79% | [10]; [18] 99% and 82% | [10]; at 50.0 µM 95.4% and 98.7%
75% (active) and 8% (inactive): [10]; [17]
inactive: [12]; at 1.2 µM 10% | [12]; at 3.7 µM 9% | [12]; at 11.0 µM 5% | [12]; at 33.0 µM 20% | [12]; at 100.0 µM 62% | [13]; at 1.2 µM -3% | [13]; at 3.7 µM -5% | [13]; at 11.0 µM -4% | [13]; at 33.0 µM 0% | [13]; at 100.0 µM 11% | [14]; at 1.2 µM 6% | [14]; at 3.7 µM 3% | [14]; at 11.0 µM 3% | [14]; at 33.0 µM 32% | [15]; at 1.2 µM 0% | [15]; at 3.7 µM 2% | [15]; at 11.0 µM 0% | [15]; at 33.0 µM 12% | [15]; at 100.0 µM 39% | [16]; at 1.2 µM 9% | [16]; at 3.7 µM 5% | [16]; [17] 23% and 20% | [16]; at 11.0 µM 2% | [16]; at 33.0 µM 29% | [1]; at 1.2 µM -6% | [1]; at 3.7 µM -3% | [1]; [17] -2% and 5% | [1]; at 11.0 µM -3% | [1]; at 33.0 µM 5% | [1]; at 100.0 µM 33% | [2]; at 1.2 µM 5% | [2]; at 3.7 µM 4% | [2]; at 11.0 µM 1% | [2]; at 33.0 µM 11% | [2]; at 100.0 µM 30% | [3]; [17] 49% and 27% | [4]; at 1.2 µM 2% | [4]; at 3.7 µM -4% | [4]; at 11.0 µM -4% | [4]; at 33.0 µM 7% | [4]; at 100.0 µM 30% | [5]; [17] -11% and -1% | [6]; at 1.2 µM -5% | [6]; at 3.7 µM -9% | [6]; [17] 12% and 1% | [6]; at 11.0 µM -7% | [6]; at 33.0 µM 6% | [6]; at 100.0 µM 37% | [7]; at 1.2 µM -9% | [7]; at 3.7 µM -15% | [7]; at 11.0 µM -9% | [7]; at 33.0 µM -9% | [7]; at 100.0 µM 15% | [8]; at 1.2 µM 7% | [8]; at 3.7 µM 4% | [8]; at 11.0 µM 2% | [8]; at 33.0 µM 17% | [8]; at 100.0 µM 48% | [9]; at 1.2 µM -15% | [9]; at 3.7 µM 7% | [9]; at 11.0 µM -6% | [9]; at 33.0 µM 34% | [11]; at 1.2 µM 4% | [11]; at 3.7 µM 3% | [11]; at 11.0 µM -1% | [11]; at 33.0 µM 13% | [11]; at 100.0 µM 47%
